# Source: PubChem
# A selection: hits, their analogues and other compounds. The true share with any hit is near 8.7%.
# AMA1 RON2 block = qHTS for Inhibitors of AMA1-RON; Towards Development of Antimalarial Drug Lead: Primary Screen | 0.2% of 360,000 active | Plasmodium falciparum AMA1 (3D7) - RON2 peptide interaction | Potency, µM (highest dose often 58.2 µM), inactives show at the top dose activity change, negative = inhibition, actives largely listed as inhibitors | AlphaScreen AMA1-biotinylated RON2 peptide binding;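 further: 0% = vehicle wells and -100% = peptide control; nearly all actives have a fitted effect of over 45% in size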
#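 AMA1 (3D7) with his tag at 25 nM final met compounds first, then biotinylated RON2 peptide at 25 nM; detection used donor plus acceptor beads, 10 µg/mL apiece, read by AlphaScreen after 30 min at room temperature.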
# Vaccinia Venus = qHTS for Stage-Specific Inhibitors of Vaccinia Orthopoxvirus: Venus Reporter Primary qHTS; AID 720580, 2013; Vaccinia virus Venus reporter expression, fluorescence; Potency, µM (highest dose often 36.5 µM), for the others: at the top dose activity change, negative = inhibition, usual class: inhibitors; 0.46% of 330,000 active; calls by dose curve; tested in A549 cells; further: nearly all actives have a fitted effect of over 30% in size
# Vaccinia mCherry = qHTS for Stage-Specific Inhibitors of Vaccinia Orthopoxvirus: mCherry Reporter Primary qHTS; Vaccinia virus mCherry reporter infection, fluorescence; Potency, µM (titrated, usually from 36.5 µM), without a hit: at the top dose activity change, negative = inhibition, usual class: inhibitors; 0.63% of 310,000 active; AID 720579, 2013; calls by dose curve; tested in A549 cells; further: nearly all actives have a fitted effect of over 35% in size
# Pf growth 96h = Primary qHTS for delayed death inhibitors of the malarial parasite plastid, 96 hour incubation; P. falciparum luciferase reporter growth, 96 h; Potency, µM (doses to about 28.7 µM), inactives show at the highest dose activity change, negative = inhibition, hits mostly inhibitors; 6.9% of 320,000 active
#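 Two-generation exposure (96 h) targets delayed-death phenotype. Reporter parasites carrying integrated firefly luciferase, in red cells at 2% hematocrit and 0.05% parasitemia final, kept at 37 C, 5% CO2; luminescence loss indicates inhibition.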
# Pf growth 48h = Primary qHTS for delayed death inhibitors of the malarial parasite plastid, 48 hour incubation; 5.9% of 310,000 active; P. falciparum luciferase growth in erythrocytes, 48 h; Potency, µM (series often up to 28.7 µM), without a hit: at the top dose activity change, negative = inhibition, hits mostly inhibitors; AID 504832, 2011
#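 Parasite viability was followed by luminescence of a genomically integrated firefly luciferase. Cultures held 0.1% parasitemia at 2% hematocrit (final), incubated under 5% CO2 at 37 C.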
# * marks the source's active call; other numbers are inactive results; i = inactive; ? = inconclusive; nt = no result given; ! = not confirmed by another sample; [ ] = remark or other dose. Unless noted, the call rests on the fitted dose curve; in most records, active means well fitted curve in the direction sought with a large enough effect; inconclusive means small, poorly fitted or top-dose-only effect, or another doubt; inactive means no such curve, though single readings can be large; an effect the other way counts as inactive or inconclusive. Unless noted, on the % scale 0 is the no-effect control and ±100 the full control effect; potency means the concentration at half of the fitted maximal effect.
SMILES,AMA1 RON2 block,Vaccinia Venus,Vaccinia mCherry,Pf growth 96h,Pf growth 48h
CCCSC1=N/C(=C\C=C\c2ccco2)C(=O)S1,11µM*,0%,-11%,15%,2%
COC(=O)c1ccccc1NC(=O)c1cn2c3c(ccc(Cl)c3c1=O)OC(C)C2 (stereo not drawn),nt,-9%,-2%,nt,nt
O=C(CCNS(=O)(=O)c1ccc(Br)cc1)N1CCN(c2ccccc2O)CC1,-11%,-6%,?,?,10µM*
CC(C)(C)NC(=O)CCc1nnc(Cc2c[nH]c3ccccc23)o1,1%,nt,nt,?,-24%
CC(=O)/C(=N\Nc1ccccc1)Sc1cccc2cccnc12,?,-10%,-16%,?,-12%
Cc1ccc(S(=O)(=O)N(C(=O)c2ccncc2)c2ccc(OC(=O)c3ccncc3)c3ccccc23)cc1,?,-7%,-14%,9.3µM*,10µM*
CCOC(=O)c1[nH]c(C)c(C(=O)NCCC2=CCCCC2)c1C,-3%,-5%,nt,5.2µM*,85%
COc1ccc(C(=O)N/N=C(\Cc2ncc[nH]2)c2ccccc2)cc1,46%,?,?,?,3.3µM*
Cc1ccc(C2N(C)c3ccccc3-c3nc4ccccc4n32)o1 (stereo not drawn),12%,nt,nt,3.7µM*,nt
O=[N+]([O-])c1ccc(N2CCN(S(=O)(=O)c3ccccc3[N+](=O)[O-])CC2)cc1NCc1cccnc1,-9%,-27%,-18%,10µM*,8.3µM*
CNc1ccccc1C(C)(C)c1cc(-c2cccc(OC)c2)no1,1%,83%,6%,?,?
O=C(CCC(=O)OCC(=O)c1ccc([N+](=O)[O-])cc1)Nc1ccccc1Cl,1%,-5%,-14%,13µM*,?
CCOC(=O)c1c(S(=O)(=O)N2CCCC(C(=O)Nc3ccc(C)cc3C)C2)c(C)n(CC)c1C (stereo not drawn),nt,-6%,-16%,nt,nt
O=C(CCl)NCCCN(C(=O)C(Cl)Cl)c1ccc([N+](=O)[O-])cc1,0%,nt,nt,7.4µM*,6.6µM*
Cc1ccc(C)c(N2N=C(C(=O)Nc3ccc(S(=O)(=O)N4CCCC4)cc3)CCC2=O)c1,-5%,nt,nt,?,?
CCN(c1ccccc1)S(=O)(=O)c1ccc(Cl)c(NC(=O)CSc2nncn2C)c1,4%,-6%,-14%,8.3µM*,?
CCc1sc(Nc2cccc(Cl)c2)nc1-c1cc2cccc(OC)c2oc1=O,nt,-18%,-14%,nt,nt
CCC1CCCCN1C(=O)CSc1n[nH]c(-c2ccccc2)n1 (stereo not drawn),nt,-10%,-9%,nt,nt
CCOc1ccc(N(C)Cc2cc(=O)oc3ccc(OCC)cc23)cc1,25µM*,-29%,-10%,13%,-29%
CCOC(=O)Cn1c(=O)n(CC2CCCO2)c2nc(-c3ccccc3OC)nc(C(N)=O)c21 (stereo not drawn),nt,-8%[7.34 µM],0%[7.34 µM],nt,nt
Cc1ccc(-c2cc(NC(=O)C(C)Oc3ccccc3F)on2)cc1 (stereo not drawn),nt,-8%,-18%,nt,nt
O=C(CCCN1C(=O)/C(=C/c2cccs2)SC1=S)NNC(=O)c1ccncc1,94%,-7%,i,-2%,-26%
O=C(Nc1ccc(Cl)cc1)c1ccc(CN2CCc3ccccc3C2)cc1,-6%,nt,nt,?,-4%
Cc1ccc(CS/C(Nc2ccccc2C)=C(\C#N)C(=O)NCc2ccco2)c(C)c1,4%,nt,nt,15%,2.3µM*
Cc1ccc(S(=O)(=O)Oc2ccccc2/C=N/NC(N)=S)cc1,8%,1.3µM*,?,?,nt
SMILES,AMA1 RON2 block,Vaccinia Venus,Vaccinia mCherry,Pf growth 96h,Pf growth 48h
CO[C@H]1[C@H](O[C@H]2O[C@@H](C)[C@@H](O[C@@H]3C[C@](C)(O)[C@H](OC(=O)CC(C)C)[C@H](C)O3)[C@@H](N(C)C)[C@@H]2O)[C@@H](CC=O)C[C@@H](C)[C@@H](O)/C=C\C=C/C[C@@H](C)OC(=O)C[C@H]1OC(C)=O,nt,nt,nt,0.41µM*,4.5µM*
Cc1ccc(CN(C(=O)COc2cc(C)c(Cl)c(C)c2)c2ccccn2)o1,nt,5%,-5%,nt,nt
C[C@@H]1CN(C(=O)c2nc3ccc(Cl)cn3c2CNCC[C@@H]2C[C@@H]3C=C[C@H]2C3)C[C@H](C)O1,-11%,-13%,-5%,?,8.3µM*
CCC(C)Sc1cccc(-c2nc3cc(C)ccn3c2NC2CCCCC2)c1 (stereo not drawn),-1%,?,7.9µM*!,nt,nt
CCN1C(=O)[C@H]2[C@@H](c3ccc(-c4ccc(Cl)c(Cl)c4)c(OC)c3)N[C@@](Cc3ccccc3)(C(=O)OC)[C@H]2C1=O,-6%,?,-6%,3.7µM*,2.9µM*
COc1ccc(OC)c(CNC(=O)c2cc3c(=O)oc4ccc(C)cc4c3s2)c1,nt,-9%,-8%,nt,nt
Cc1ccc(C(=O)N2NC(c3ccccc3F)C3C(=O)N(c4cccc(C)c4)C(=O)C32)cc1 (stereo not drawn),0%,nt,nt,2.1µM*,47%
CCN(CC)S(=O)(=O)c1ccc2c(c1)nc(SCC(=O)N1CCCCCC1)n2-c1ccc(OC)cc1,-9%,nt,nt,nt,13µM*
Cc1ccccc1NC(=O)CSc1nc2ncc(Cl)cc2[nH]1,27%,0%[7.34 µM],-3%[7.34 µM],32%,17%
Brc1ccc(-c2csc(NC3=NCCCCC3)n2)cc1,?,-8%,i,13µM*,57%
COc1ccc(NC(=O)N(Cc2nnc3n2CCCCC3)c2ccc(OC)c(Cl)c2)cc1,nt,10%,2%,nt,nt
Cc1nn(C)cc1CN(C)C(=O)c1nn2c(c1Br)NC(c1cccs1)CC2C(F)(F)F (stereo not drawn),-2%,4%,i,5.2µM*,13µM*
CCCCc1c(C)c(C#N)c2nc3ccccc3n2c1Nc1c(C)n(C)n(-c2ccccc2)c1=O,0%,-21%,-30%,2.1µM*,1.9µM*
O=C(NCc1ccco1)c1ccc(S(=O)(=O)N2CCCCC2)cc1,-4%,-20%,-6%,28%,0%
COc1cc(OC)c(C(=O)Nc2cc(Cl)ccc2-n2cncn2)cc1OC,3%,-5%,i,5.9µM*,5.9µM*
Cc1cc(=O)n2c3ccccc3n(CC(O)CN3CCC(C)CC3)c2c1C#N (stereo not drawn),-3%,-5%,36%,?,?
O=C(CSc1nc2ccccc2c(=O)n1-c1ccc(F)cc1)Nc1ccc(C(=O)O)cc1,10%,5%,-10%,-12%,-20%
Cc1ccc(NC(=O)CCc2nc3ccccc3c(=O)[nH]2)cc1S(=O)(=O)N1CCOCC1,-8%,-9%,-4%,4.1µM*,?
CCN1C(=O)c2ccccc2S(=O)(=O)c2ccc(C(=O)NCc3ccccc3OC)cc21,nt,5%,2%,nt,nt
CC(=O)c1c(C)oc2c(Cl)cc(NS(=O)(=O)c3cc(C)c(C)cc3C)cc12,nt,0%,i,nt,nt
COc1cccc(C(=O)N(Cc2cc3cc4c(cc3nc2N(C)C)OCO4)CC2CCCO2)c1 (stereo not drawn),nt,3%,8%,nt,nt
O=C(NNC(=S)NC1CCCCC1)c1ccccc1Br,96%,nt,nt,?,13µM*
COc1ccc(-c2cc(C)no2)cc1S(=O)(=O)Nc1cccc(C(F)(F)F)c1,nt,-17%,-18%,nt,nt
COc1ccc(CNC(=O)C2CCN(S(=O)(=O)c3ccc4c(c3)CC(C)N4C(C)=O)CC2)cc1 (stereo not drawn),-1%,-7%,-18%,12µM*,?
